For 26 compounds, outcome and AC50 results are on record in PubChem BioAssay (EPA / NIEHS).

Each structure is given as a SMILES string. Active and inactive are the calls of the source. Rule for the calls: active = hit-call score of the fitted dose curve at least 0.9, where 1 is the maximum; inactive = score below 0.9.

The nature of the assay: ATG_CRE_CIS: Attagene CIS-FACTORIAL HepG2 Assay for human cAMP Responsive Element (CRE) binding protein 3 (AID 2282926). The conditions noted are these: HepG2 CRE cis-reporter, Attagene multiplexed mRNA; actives raise or lower the signal. A digest of the protocol: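 HepG2 cells transiently transfected with a multiplexed reporter library (CRE-driven unit among them) were dosed for 24 h. Reporter mRNA was quantified by RT-PCR, fluorescent labelling, HpaI digestion and capillary electrophoresis, with bidirectional fitting against DMSO baseline.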
Take `Cc1cc(Cc2ccc(N)c(C)c2)ccc1N`: the compound was classed as inactive. Regarding `O=C1OC(c2ccc(O)cc2)(c2ccc(O)cc2)c2ccccc21`, the AC50 is 27.2 µM (active).

In the case of `CC(C)(C)c1ccccc1`, the result was inactive.

`CCCCCCCCCCCCCCCCO`: the result was inactive. Consider `COC(=O)CCC(=O)OC`, for which the outcome was inactive. `CC(=O)CC(c1ccccc1)c1c(O)c2ccccc2oc1=O` (stereo unspecified): the result was inactive. As for `CC(C)c1cccc(C(C)C)c1`, the outcome was inactive. With `CC(C)(O)c1ccc(CNC(=O)c2cccnc2Oc2ccc(F)cc2)cc1`, the compound was called inactive. On the same count and under the same terms, the value for `NCCOCCOCCN` was “inactive”; that for `C/C=C/c1ccc(OC)cc1` was “inactive”; that for `Oc1ccccc1O` was “inactive”.

For the compound `CCc1cc(C2=C(C(=O)O)N(c3ccccc3C(F)(F)F)S(=O)(=O)c3ccccc32)cc2c1OCO2`, the compound was classed as inactive.

For the compound `CCCCCCCC(=O)OC`, the compound was called inactive. On to `O=C(NS(=O)(=O)/C=C/c1cccs1)c1ccc(F)cc1Br`, for which the compound was classed as inactive. As to `CCCCC(CC)COC(=O)CCCCCCCC(=O)OCC(CC)CCCC` (stereo unspecified), the outcome was inactive. As to `S=c1[nH]c2ccccc2s1`, the compound was called inactive. On to `CC(C)c1cccc(C(C)C)c1NC(=O)NS(=O)(=O)c1cc(C(C)(C)O)co1`, for which the result was inactive.

Turning to `O=C(O)c1cccnc1`, the result was inactive. Same read-out and setting: the value for `NC(=Nc1ccccc1)Nc1ccccc1` was “inactive”; that for `CC(=O)[C@@]1(O)CC[C@H]2[C@@H]3CCC4=CC(=O)CC[C@]4(C)[C@H]3CC[C@@]21C` was “inactive”. Still for that read-out and setting: in the case of `Oc1ccc(O)cc1` it was “inactive”. For the compound `O=Cc1ccccc1C=O`, the result was inactive. On to `COC(=O)CCCC(=O)OC`, for which the call was inactive.

On to `O=C(O)CN(CC(=O)O)CC(=O)O`, for which the result was inactive. The same measure, in the same setting: in the case of `C=CCc1ccc(OC)c(OC)c1` it was “inactive”.

Regarding `O=[Si]=O`, the compound was called inactive.

What is called AC50 is the concentration giving half of the maximal activity seen.
